According to PubChem BioAssay (NCATS):
Records with an inconclusive call do not appear. The source made the active and inactive calls. Calls come from the whole dose curve; as a rule, active = well fitted inhibition curve with a large enough effect; inconclusive = small, poorly fitted or top-dose-only effect; inactive = flat fitted curve, though single readings scatter.
% is set by controls: 0 for no effect and ±100 for the full control effect.

Each compound was assayed on CRL-7250 (assay: Cytotoxic Profiling of Annotated Libraries Using Quantitative High-Throughput Screening (AID 1296008; note: nearly all actives have a fitted effect of over 60% in size)). Conditions: Five cell lines viability, CellTiter-Glo ATP luminescence, 48-72 h; max response: stronger effect = lower value.
Outline: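 Cytotoxicity was measured as CellTiter-Glo ATP luminescence, read after 10 min at room temperature. Compound treatment of the cells lasted 48 or 72 hr at 37 degrees Celsius in a qHTS format.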
For `CC(=O)OCC(=O)O[C@@H]1[C@H]2[C@@H](OC(=O)c3ccccc3)[C@@H](C)C[C@]2(O)[C@H](OC(C)=O)C2(C)[C@H]3CC(C)(C)C(=O)[C@@H]3CC1(OC(C)=O)[C@@H]2OC(C)=O` (some centres undefined), the max response was -0.187% (inactive).
For `CC1(O)CCC2C(C(=O)O)=COC(OC3OC(CO)C(O)C(O)C3OC(=O)/C=C/c3ccc(O)cc3)C21` (centres undefined), the outcome was “inactive”.
In the case of `CC(=O)NC(CCC(=O)O)C(=O)NCCc1ccc(O)cc1` (centres undefined), the outcome is reported as “inactive”.
In the case of `COC(=O)C1C(c2ccc(O)cc2)C(C(=O)OC)C1c1ccc(O)cc1` (centres undefined), the max response is reported as -3.45% (inactive).
In the case of `C=C(C)C(=O)O[C@H]1C[C@@](C)(OC(C)=O)[C@@]2(O)CC[C@@](C)(O)[C@H](OC(C)=O)[C@@]23OC(=O)C(COC)=C13`, the max response is reported as 3.52% (inactive).
In the case of `CC1(C)CC(=O)N(CCCCN2CCN(c3ncccn3)CC2)C(=O)C1`, the outcome is reported as “inactive”.
In the case of `COc1ccc2c(c1)OC[C@]1(O)c3cc4c(cc3O[C@H]21)OCO4`, the max response is reported as -0.876% (inactive).
`CC(CCC1(O)OC2CC3C4CCC5CC(O[C@@H]6O[C@H](CO)[C@@H](O)[C@H](O)[C@H]6O[C@@H]6OC[C@@H](O)[C@H](O)[C@H]6O)C(O)CC5(C)C4CCC3(C)C2C1C)CO[C@@H]1O[C@H](CO)[C@@H](O)[C@H](O)[C@H]1O` (some centres undefined) was tested, and the max response was -0.157% (inactive).
`COc1cc(CCc2ccccc2)c(C(=O)O)c2c1CC(C(C)(C)O)O2` (centres undefined) was tested, and the outcome was “inactive”.
With `CCCC1=CC2=C(CO1)C(=O)C(C)(OC(=O)c1c(C)cc(OC)cc1O)C(O)C2` (centres undefined) the max response was -27.1% (inactive).
`C[C@@H]1O[C@@H](O[C@@H]2[C@@H](O)[C@H](O[C@@H]3[C@@H](O)[C@@H](O)[C@H](O[C@H]4[C@H](OC(=O)[C@]56CCC(C)(C)C[C@H]5C5=CCC7[C@@]8(C)C[C@H](O)[C@H](O[C@@H]9O[C@@H](C)[C@H](O)[C@@H](O)[C@H]9O)[C@@](C)(CO)C8CC[C@@]7(C)[C@]5(C)C[C@H]6O)O[C@H](C)[C@H](O)[C@@H]4O)O[C@H]3C)OC[C@H]2O)[C@H](O)[C@H](O)[C@H]1O` (some centres undefined) was tested, and the max response was 4.2% (inactive).
With `CCS(=O)(=O)N1CCC([C@@H](C)n2c(C)c(C(=O)NCc3c(OC)cc(C)[nH]c3=O)c3ccccc32)CC1` the outcome was “inactive”.
For `C/C=C1\[C@H](O[C@@H]2O[C@H](CO)[C@@H](O)[C@H](O)[C@H]2O)OC=C(C(=O)OC)[C@H]1CC(=O)OC`, the outcome was “inactive”.
With `O=C(O[C@H]1[C@@H]2C[C@@H]3OC[C@@](O)([C@H]2[C@H](O[C@@H]2O[C@H](CO)[C@@H](O)[C@H](O)[C@H]2O)O3)[C@@H]1O)c1ccccc1` the outcome was “inactive”.
For `CC1CCC2C(C)(C)C(O)CCC2(C)C12Cc1c(O)cc3c(c1O2)C(N)=NC3` (centres undefined), the max response was -9.29% (inactive).
In the case of `C=CC(C)(C)O[C@@H]1O[C@H](CO[C@@H]2OC[C@](O)(CO)[C@H]2O)[C@@H](O)[C@H](O)[C@H]1O`, the max response is reported as -2.3% (inactive).
With `CCCC(N[C@@H](C)C(=O)N1[C@H](C(=O)O)C[C@@H]2CCCC[C@@H]21)C(=O)OCC` (some centres undefined) the outcome was “inactive”.
With `O=C(O)c1ccc(CCCc2ccc(OCCc3ccc(F)cc3)cc2)o1` the max response was -2.7% (inactive).
With `Cc1[nH]cnc1C1CCN(c2nc3cccc4c3n2CCC4=O)CC1` the outcome was “inactive”.
`C[C@@H]1O[C@@H](O[C@@H]2[C@@H](O)[C@H](O[C@@H]3[C@@H](O)[C@@H](O)[C@H](O[C@H]4[C@H](OC(=O)[C@]56CCC(C)(C)C[C@H]5C5=CCC7[C@@]8(C)C[C@H](O)[C@H](O[C@@H]9O[C@H](C(=O)O)[C@@H](O)[C@H](O)[C@H]9O)[C@@](C)(CO)C8[C@H](O)C[C@@]7(C)[C@]5(C)CC6)OC[C@H](O)[C@@H]4O)O[C@H]3C)OC[C@H]2O)[C@H](O)[C@H](O)[C@H]1O` (some centres undefined) was tested, and the max response was -17.9% (inactive).
In the case of `CC1(C)CC2C(O)C3=C(CC(C)(O)C2C1)C(=O)OC3O` (centres undefined), the max response is reported as -0.0685% (inactive).
For `CC(C)=CC/C=C(/C)[C@H]1CC[C@]2(C)[C@@H]1[C@H](O)CC1[C@@]3(C)CC[C@H](O)C(C)(C)[C@@H]3[C@@H](O[C@@H]3O[C@H](CO)[C@@H](O)[C@H](O)[C@H]3O[C@@H]3O[C@@H](C)[C@H](O)[C@@H](O)[C@H]3O)C[C@]12C` (some centres undefined), the max response was -7.49% (inactive).
For `O=C(/C=C/c1ccc(O)cc1)OCC1=C[C@@H](O)[C@@H]2C=CO[C@@H](O[C@@H]3O[C@H](CO)[C@@H](O)[C@H](O)[C@H]3O)[C@H]12`, the max response was -2.56% (inactive).
With `O=C(O[C@H]1[C@@H]2C=CO[C@@H](O[C@@H]3O[C@H](CO)[C@@H](O)[C@H](O)[C@H]3O)[C@@H]2[C@@]2(CO)O[C@@H]12)c1ccc(O)c(O)c1` the outcome was “inactive”.
`O=C(O)C[C@H]1CCC(=O)[C@@H]1C/C=C\CCOC1OC(CO)C(O)C(O)C1O` (some centres undefined) was tested, and the max response was -7.42% (inactive).
In the case of `CC(=O)OC1C(O)C(C)=C(CCC(C)CC(=O)O)C2(C)CCCC(C)(C)C12` (centres undefined), the outcome is reported as “inactive”.
For `Cc1ncc([N+](=O)[O-])n1CC(O)CN1CCOCC1` (centres undefined), the outcome was “inactive”.
In the case of `COc1cc2c(cc1O)C1(Cc3ccc4c(c3C1=O)OCO4)N(C)CC2` (centres undefined), the max response is reported as 3.99% (inactive).
In the case of `COC(=O)[C@H](CC1C=NC=N1)NCC12CC3CC(CC(C3)C1)C2` (some centres undefined), the max response is reported as -3.43% (inactive).
With `CCOC(=O)c1ccc(N(C)c2csc(-c3ccccc3)n2)cc1` the max response was 4.84% (inactive).
In the case of `C/C1=C\C[C@H](O[C@@H]2O[C@H](CO)[C@@H](O)[C@H](O)[C@H]2O)/C(C)=C/[C@H]2OC(=O)[C@H](C)[C@@H]2CC1`, the max response is reported as -3.83% (inactive).
`COc1ccc(C(=O)O[C@H]2CC(C)=CC[C@@]3(C)[C@@H](OC(C)=O)C[C@@](O)(C(C)C)[C@H]23)cc1` was tested, and the max response was -4.18% (inactive).
`CC/C=C\C[C@H]1C(=O)C=C[C@@H]1CCCCCCCC(=O)O` was tested, and the max response was 4.76% (inactive).
In the case of `CC1CC(=O)C2=C(O1)OC1(C)CCC3C(C)(C)C=CC(=O)C3(C)C1C2` (centres undefined), the max response is reported as -3.54% (inactive).
With `CC1(CO)CC2C(O)C(=O)C3(CO)CC3(C)C2C1` (centres undefined) the max response was -4.66% (inactive).
With `CCn1nnnc1NCc1ccc(C(C)C)cc1` the outcome was “inactive”.
`CCNC(=O)CCC/C=C\C[C@@H]1[C@@H](/C=C/C(O)CCc2ccccc2)[C@@H](O)C[C@@H]1O` (some centres undefined) was tested, and the outcome was “inactive”.
For `CN[C@@H]1[C@@H](O)[C@@H](O[C@@H]2[C@@H](O)[C@H](O[C@H]3O[C@H](CN)[C@@H](O)[C@H](O)[C@H]3O)[C@@H](N)C[C@H]2NC(=O)[C@@H](O)CN)OC[C@]1(C)O`, the max response was -2.08% (inactive).
In the case of `CC1(C)OC(=O)C(OCC2CC2)=C1c1ccc(S(C)(=O)=O)cc1`, the outcome is reported as “inactive”.
